# Measured values taken from PubChem BioAssay (NCATS).
# Inconclusive results are not listed. A call without a number means that no potency is given here. Unmarked numbers belong to inactive results. Activity calls are given as the source filed them. Calls come from the whole dose curve; as a rule, active = well fitted curve in the direction sought with a large enough effect; inconclusive = small, poorly fitted or top-dose-only effect, or another doubt; inactive = no such curve, though single readings can be large; an effect the other way counts as inactive or inconclusive.
# Experiments:
# [1] = biological target: ATP-dependent 6-phosphofructokinase (Trypanosoma brucei brucei) (UniProt O15648); assay: qHTS Assay to Find Inhibitors of T. brucei phosphofructokinase: hit validation (AID 492961);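 note: luminescence reports ADP formed as PFK phosphorylates fructose-6-phosphate with ATP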
# Outline: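 Compounds titrated; %activity normalized to 0x and 1x enzyme controls, curve-fitted. Readout: ADP-Glo luminescence after 45 min room-temperature reaction of 1.25 nM PFK, 0.1 mM ATP, 0.5 mM F6P, pH 8.0.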
# [2] = qHTS profiling for inhibitors of Plasmodium falciparum proliferation (AID 504749); note: nearly all actives have a fitted effect of over 60% in size; note: potency is the fitted concentration of half-maximal effect; settings: P. falciparum in erythrocytes, SYBR Green DNA, 72 h
# Outline: (§1)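 SYBR Green fluorescence (ex 485 nm, em 535 nm) reports parasite DNA after 72 h compound exposure of infected red cells at 0.3% parasitemia, 2.5% hematocrit; signal normalized to 0.29 uM artemisinin and vehicle wells.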
# [3] = tested on: AA1029; assay: as above; settings: P. falciparum in erythrocytes, SYBR Green DNA, 72 h; series mostly up to 28.7 µM
# Outline: as §1
# [4] = tested on: AS120; assay: as above; settings: P. falciparum in erythrocytes, SYBR Green DNA, 72 h; series mostly up to 28.7 µM
# Outline: as §1
# [5] = tested on: ATS189; assay: as above; settings: P. falciparum in erythrocytes, SYBR Green DNA, 72 h; series mostly up to 28.7 µM
# Outline: as §1
# [6] = tested on: CP185; assay: as above; settings: P. falciparum in erythrocytes, SYBR Green DNA, 72 h; series mostly up to 28.7 µM
# Outline: as §1
# [7] = tested on: CP191; assay: as above; settings: P. falciparum in erythrocytes, SYBR Green DNA, 72 h; series mostly up to 28.7 µM
# Outline: as §1
# [8] = tested on: CP192; assay: as above; settings: P. falciparum in erythrocytes, SYBR Green DNA, 72 h; series mostly up to 28.7 µM
# Outline: as §1
# [9] = tested on: CP211; assay: as above; settings: P. falciparum in erythrocytes, SYBR Green DNA, 72 h; series mostly up to 28.7 µM
# Outline: as §1
# [10] = tested on: CP217; assay: as above; settings: P. falciparum in erythrocytes, SYBR Green DNA, 72 h; series mostly up to 28.7 µM
# Outline: as §1
# [11] = tested on: CP238; assay: as above; settings: P. falciparum in erythrocytes, SYBR Green DNA, 72 h; series mostly up to 28.7 µM
# Outline: as §1
# [12] = tested on: CP252; assay: as above; settings: P. falciparum in erythrocytes, SYBR Green DNA, 72 h; series mostly up to 28.7 µM
# Outline: as §1
# [13] = tested on: CP262; assay: as above; settings: P. falciparum in erythrocytes, SYBR Green DNA, 72 h; series mostly up to 28.7 µM
# Outline: as §1
# [14] = tested on: CP265; assay: as above; settings: P. falciparum in erythrocytes, SYBR Green DNA, 72 h; series mostly up to 28.7 µM
# Outline: as §1
# [15] = tested on: CP286; assay: as above; settings: P. falciparum in erythrocytes, SYBR Green DNA, 72 h; series mostly up to 28.7 µM
# Outline: as §1
# [16] = tested on: Dd2; assay: as above; settings: P. falciparum in erythrocytes, SYBR Green DNA, 72 h; series mostly up to 28.7 µM
# Outline: as §1
# [17] = tested on: ECU; assay: as above; settings: P. falciparum in erythrocytes, SYBR Green DNA, 72 h; series mostly up to 28.7 µM
# Outline: as §1
# [18] = tested on: FAB9; assay: as above; settings: P. falciparum in erythrocytes, SYBR Green DNA, 72 h; series mostly up to 28.7 µM
# Outline: as §1
# [19] = tested on: HB3; assay: as above; settings: P. falciparum in erythrocytes, SYBR Green DNA, 72 h; series mostly up to 28.7 µM
# Outline: as §1
# [20] = tested on: N140; assay: as above; settings: P. falciparum in erythrocytes, SYBR Green DNA, 72 h; series mostly up to 28.7 µM
# Outline: as §1
# [21] = at 28.7 µM (top of the series), parasite line A
# [22] = at 28.7 µM (top of the series), parasite line B
# Sequence of ATP-dependent 6-phosphofructokinase (Trypanosoma brucei brucei) (O15648 whole entry, looked up): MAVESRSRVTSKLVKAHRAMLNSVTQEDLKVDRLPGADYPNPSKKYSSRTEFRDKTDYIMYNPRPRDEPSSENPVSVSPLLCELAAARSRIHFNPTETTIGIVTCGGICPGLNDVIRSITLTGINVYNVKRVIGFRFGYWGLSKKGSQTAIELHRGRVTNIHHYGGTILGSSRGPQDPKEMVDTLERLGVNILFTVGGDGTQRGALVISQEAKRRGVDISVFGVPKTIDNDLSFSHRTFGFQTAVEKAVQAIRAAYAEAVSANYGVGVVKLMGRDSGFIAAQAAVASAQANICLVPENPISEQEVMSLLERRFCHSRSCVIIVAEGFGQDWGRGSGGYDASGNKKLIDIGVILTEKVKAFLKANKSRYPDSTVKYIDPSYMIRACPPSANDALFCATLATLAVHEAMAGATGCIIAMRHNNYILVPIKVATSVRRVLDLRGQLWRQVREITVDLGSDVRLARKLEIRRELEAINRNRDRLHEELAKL
compound,measurement,setting,value
COc1cccc(OC)c1C(=O)NC1C(=O)N2C1SC(C)(C)C2C(=O)O (stereo not given),Potency,[1],inactive
same,"activity, negative = inhibition",[2]; [21],11.2%
same,"activity, negative = inhibition",[2]; [22],-9.69%
same,Potency,[3],inactive
same,Potency,[4],inactive
same,Potency,[5],inactive
same,Potency,[6],inactive
same,Potency,[7],inactive
same,Potency,[8],inactive
same,Potency,[9],inactive
same,Potency,[10],inactive
same,Potency,[11],inactive
same,Potency,[12],inactive
same,Potency,[13],inactive
same,Potency,[14],inactive
same,Potency,[15],inactive
same,Potency,[16],inactive
same,Potency,[17],inactive
same,Potency,[18],inactive
same,Potency,[19],inactive
same,Potency,[20],inactive
NC(=O)NC(CCC(=O)O)C(=O)O (stereo not given),Potency,[1],inactive
same,"activity, negative = inhibition",[2]; [21],-0.405%
same,"activity, negative = inhibition",[2]; [22],3.49%
same,Potency,[3],inactive
same,Potency,[4],inactive
same,Potency,[5],inactive
same,Potency,[6],inactive
same,Potency,[7],inactive
same,Potency,[8],inactive
same,Potency,[9],inactive
same,Potency,[10],inactive
same,Potency,[11],inactive
same,Potency,[12],inactive
same,Potency,[13],inactive
same,Potency,[14],inactive
same,Potency,[15],inactive
same,Potency,[16],inactive
same,Potency,[17],inactive
same,Potency,[18],inactive
same,Potency,[19],inactive
same,Potency,[20],inactive
CCCCCCCCCCCCCCCC(=O)OC[C@H](O)[C@H]1OC[C@@H](O)[C@@H]1O,Potency,[1],inactive
same,"activity, negative = inhibition",[2]; [21],-0.407%
same,"activity, negative = inhibition",[2]; [22],-6.82%
same,Potency,[3],inactive
same,Potency,[4],inactive
same,Potency,[5],inactive
same,Potency,[6],inactive
same,Potency,[7],inactive
same,Potency,[8],inactive
same,Potency,[9],inactive
same,Potency,[10],inactive
same,Potency,[11],inactive
same,Potency,[12],inactive
same,Potency,[13],inactive
same,Potency,[14],inactive
same,Potency,[15],inactive
same,Potency,[16],inactive
same,Potency,[17],inactive
same,Potency,[18],inactive
same,Potency,[19],inactive
same,Potency,[20],inactive
CC(O)C1CCC2C3CCC4CC(O)CCC4(C)C3CCC12C (stereo not given),Potency,[1],inactive
same,"activity, negative = inhibition",[2]; [21],11.7%
same,"activity, negative = inhibition",[2]; [22],5.42%
same,Potency,[3],inactive
same,Potency,[4],inactive
same,Potency,[5],inactive
same,Potency,[6],inactive
same,Potency,[7],inactive
same,Potency,[8],inactive
same,Potency,[9],inactive
same,Potency,[10],inactive
same,Potency,[11],inactive
same,Potency,[12],inactive
same,Potency,[13],inactive
same,Potency,[14],inactive
same,Potency,[15],inactive
same,Potency,[16],inactive
same,Potency,[17],inactive
same,Potency,[18],inactive
same,Potency,[19],inactive
same,Potency,[20],inactive
C[C@H]1[C@@H](OC(=O)CCC(=O)O)OC2OC3(C)CC[C@H]4[C@H](C)CC[C@@H]1[C@@]24OO3 (stereo not given in full),Potency,[1],inactive
same,Potency,[2]; parasite line A,4 nM (active)
same,Potency,[2]; parasite line B,3.5 nM (active)
same,Potency,[3],6.3 nM (active)
same,Potency,[4],5 nM (active)
same,Potency,[5],2.8 nM (active)
same,Potency,[6],5 nM (active)
same,Potency,[7],4.5 nM (active)
same,Potency,[8],9.5 nM (active)
same,Potency,[9],4.8 nM (active)
same,Potency,[10],7.1 nM (active)
same,Potency,[11],4.5 nM (active)
same,Potency,[12],5 nM (active)
same,Potency,[13],5.4 nM (active)
same,Potency,[14],2.5 nM (active)
same,Potency,[15],10 nM (active)
same,Potency,[16],4.5 nM (active)
same,Potency,[17],2.8 nM (active)
same,Potency,[18],4.5 nM (active)
same,Potency,[19],5 nM (active)
same,Potency,[20],3.2 nM (active)
C[C@@H]1C(SC2Cn3cnc[n+]3C2)=C(C(=O)[O-])N2C(=O)[C@H]([C@@H](C)O)[C@@H]12 (stereo not given in full),Potency,[1],inactive
same,"activity, negative = inhibition",[2]; [21],6.33%
same,"activity, negative = inhibition",[2]; [22],11.1%
same,Potency,[3],inactive
same,Potency,[4],inactive
same,Potency,[5],inactive
same,Potency,[6],inactive
same,Potency,[7],inactive
same,Potency,[8],inactive
same,Potency,[9],inactive
same,Potency,[10],inactive
same,Potency,[11],inactive
same,Potency,[12],inactive
same,Potency,[13],inactive
same,Potency,[14],inactive
same,Potency,[15],inactive
same,Potency,[16],inactive
same,Potency,[17],inactive
same,Potency,[18],inactive
same,Potency,[19],inactive
same,Potency,[20],inactive
CC1(C)OC[C@@H]2O[C@@]3(C(=O)O)OC(C)(C)O[C@@H]3[C@@H]2O1,Potency,[1],inactive
same,"activity, negative = inhibition",[2]; [21],1.64%
same,"activity, negative = inhibition",[2]; [22],11.5%
same,Potency,[3],inactive
same,Potency,[4],inactive
same,Potency,[5],inactive
same,Potency,[6],inactive
same,Potency,[7],inactive
same,Potency,[8],inactive
same,Potency,[9],inactive
same,Potency,[10],inactive
same,Potency,[11],inactive
same,Potency,[12],inactive
same,Potency,[13],inactive
same,Potency,[14],inactive
same,Potency,[15],inactive
same,Potency,[16],inactive
same,Potency,[17],inactive
same,Potency,[18],inactive
same,Potency,[19],inactive
same,Potency,[20],inactive
Cc1ccccc1N1C(=O)c2cc(N)ccc2N/C1=C\F,Potency,[1],inactive
same,"activity, negative = inhibition",[2]; [21],-6.61%
same,"activity, negative = inhibition",[2]; [22],-18.2%
same,Potency,[3],inactive
same,Potency,[4],inactive
same,Potency,[5],inactive
same,Potency,[6],inactive
same,Potency,[7],inactive
same,Potency,[8],inactive
same,Potency,[9],inactive
same,Potency,[10],inactive
same,Potency,[11],inactive
same,Potency,[12],inactive
same,Potency,[13],inactive
same,Potency,[14],inactive
same,Potency,[15],inactive
same,Potency,[16],inactive
same,Potency,[17],inactive
same,Potency,[18],inactive
same,Potency,[19],inactive
same,Potency,[20],inactive
O=C1NC(=O)C2C3C=CC(C3)C12 (stereo not given),Potency,[1],inactive
same,"activity, negative = inhibition",[2]; [21],8.3%
same,"activity, negative = inhibition",[2]; [22],20.1%
same,Potency,[3],inactive
same,Potency,[4],inactive
same,Potency,[5],inactive
same,Potency,[6],inactive
same,Potency,[7],inactive
same,Potency,[8],inactive
same,Potency,[9],inactive
same,Potency,[10],inactive
same,Potency,[11],inactive
same,Potency,[12],inactive
same,Potency,[13],inactive
same,Potency,[14],inactive
same,Potency,[15],inactive
same,Potency,[16],inactive
same,Potency,[17],inactive
same,Potency,[18],inactive
same,Potency,[19],inactive
same,Potency,[20],inactive
CC(=O)N[C@H]1[C@H](O[C@@H]2c3ccc(c(Cl)c3)Oc3cc4cc(c3O[C@@H]3O[C@H](CO)[C@@H](O)[C@H](O)C3C)Oc3ccc(cc3Cl)C[C@H]3NC(=O)[C@@H](N)c5ccc(O)c(c5)Oc5cc(O)cc(c5)[C@H](NC3=O)C(=O)N[C@H]4C(=O)N[C@H]3C(=O)N[C@@H]2C(=O)N[C@@H](C(=O)O)c2cc(O)cc(O[C@H]4O[C@H](CO)[C@@H](O)C(O)[C@@H]4O)c2-c2cc3ccc2O)O[C@H](CO)[C@@H](O)[C@@H]1O (stereo not given in full),Potency,[1],inactive
same,"activity, negative = inhibition","[2]; at 12.8 µM (top of the series), parasite line A",-7.42%
same,"activity, negative = inhibition","[2]; at 12.8 µM (top of the series), parasite line B",7.54%
same,Potency,[3],inactive
same,Potency,[4],inactive
same,Potency,[5],inactive
same,Potency,[6],inactive
same,Potency,[7],inactive
same,Potency,[8],inactive
same,Potency,[9],inactive
same,Potency,[10],inactive
same,Potency,[11],inactive
same,Potency,[12],inactive
same,Potency,[13],inactive
same,Potency,[14],inactive
same,Potency,[15],inactive
same,Potency,[16],inactive
same,Potency,[17],inactive
same,Potency,[18],inactive
same,Potency,[19],inactive
same,Potency,[20],inactive
